This is a sample that favours compounds with a hit; in the whole collection about 6.8% have one here.
T cruzi growth-1: T. cruzi proliferation inhibition. T. cruzi beta-gal in NIH3T3, GalScreen luminescence, 90 h. inhibition, % at 8.34 µM. 77,000 compounds, 5.9% hits. AID 624255;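 active means mean inhibition above about 93%, with at least 55% of replicates each passing it, limit read from the data, passing the limit was not always enough; inconclusive means only one of those two conditions holds; inactive means neither condition holds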
Pf Dd2 growth: inhibitors of Plasmodium falciparum Dd2 growth | P. falciparum Dd2 growth, SYBR Green, 72 h; stronger effect = lower value | activity change, % at 10 µM | 94,000 compounds, 2.3% hits | AID 1159554; in the data active means activity change below about -80%; inconclusive means no clear call, values can overlap the other calls
C diff growth: inhibitors of Clostridium difficile growth | Clostridium difficile clinical isolate growth, OD600, 24 h; stronger effect = lower value | growth activity, negative = inhibition, % at 16 µg/mL (by protocol) | 86,000 compounds, 0.25% hits | AID 1259249;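 active means mean growth activity at or below -80% and every replicate also at or below -80%; inconclusive means mean at or below -80% but some replicate above -80%; inactive means mean growth activity above -80%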;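 further: 0% = DMSO wells and -100% = levofloxacin 16 µg/mL wells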
T cruzi growth-2: inhibitors of T. cruzi proliferation. inhibition, % at 8.35 µM. shares compounds with T cruzi growth-1. 5,600 compounds, 72% hits. T. cruzi beta-gal in NIH3T3, GalScreen luminescence, 90 h. AID 651739;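 active means mean replicate inhibition above about 95% and at least 55% of replicates individually reaching it, limit read from the data; inconclusive means only one of the two criteria is met; inactive means neither criterion is met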
T cruzi growth-3: Trypanosoma cruzi proliferation inhibition. shares compounds with T cruzi growth-1. T. cruzi beta-gal in NIH3T3, GalScreen luminescence, 90 h. inhibition, % at 2.09 µM. 5,600 compounds, 21% hits. AID 651740;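 active means mean inhibition above about 95%, with at least 55% of replicates also reaching it, limit read from the data; inconclusive means meets just one of the two conditions; inactive means meets neither condition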;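 further: plate controls were neutral control median for no effect and positive control median for full effect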
NIH3T3 tox: cytotoxicity in mouse NIH/3T3 fibroblasts; shares compounds with T cruzi growth-1; NIH/3T3 viability, CellTiter-Glo ATP luminescence, 90 h; cytotoxicity (signal decrease), % at 8.35 µM; 5,600 compounds, 14% hits; AID 651742;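 active means mean signal decrease across replicates above about 35% based on untreated-well scatter, with enough replicates individually passing, limit read from the data; inconclusive means no rule stated though some were filed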;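 further: 0% = median of neutral control wells and 100% = median of positive control wells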
NIH3T3 tox 2: kills mouse NIH/3T3 fibroblasts; shares compounds with T cruzi growth-1; NIH/3T3 viability, CellTiter-Glo ATP luminescence, 90 h; inhibition, % at 24.9 µM; 5,600 compounds, 56% hits;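 active means mean loss of cell viability signal at or above a set limit, and enough replicates individually reaching it; inconclusive means meets only the mean limit or only the replicate share; inactive means meets neither condition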;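 further: 0% = median of neutral control wells and 100% = median of positive control wells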
Active calls of the source: *; ? = inconclusive; . = not tested or not shown.

SMILES	T cruzi growth-1	Pf Dd2 growth	C diff growth	T cruzi growth-2	T cruzi growth-3	NIH3T3 tox	NIH3T3 tox 2
C[C@@H]1CCCCO[C@@H](CN(C)S(=O)(=O)c2ccccc2)[C@@H](C)CN([C@H](C)CO)C(=O)c2cc(NS(=O)(=O)c3ccc(Cl)cc3)ccc2O1	62.8	-33.5	-4.9	.	.	.	.
O=C(NCC[C@@H]1CC[C@H](NC(=O)c2cnccn2)[C@H](CO)O1)Nc1ccc(Cl)cc1	-22.2	-8.1	0.7	.	.	.	.
Cc1cc(C(=O)Nc2ccc3c(c2)C(=O)N(C)[C@H]2CC[C@@H](CC(=O)NCc4ccc(-c5ccccc5)cc4)O[C@@H]2CO3)no1	86.0	.	-6.4	.	.	.	.
C[C@H](CO)N1C[C@H](C)[C@@H](CN(C)Cc2ccc(C(F)(F)F)cc2)Oc2ccc(NC(=O)Cc3ccccc3)cc2CC1=O	105.8*	-20.5	7.5	94.7	100.8*	-1.4	103.9*
O=C(Nc1cc(F)ccc1F)N1CCCCN2[C@@H](CO)[C@H](c3ccc(-c4cncnc4)cc3)[C@@H]2C1	98.1*	6.3	-3.8	68.7	18.2	23.6	11.0
C[C@@H]1CCCCO[C@@H](CN(C)Cc2ccc(C(F)(F)F)cc2)[C@H](C)CN([C@H](C)CO)C(=O)c2cc(N(C)C)ccc2O1	?	-7.6	12.5	104.9*	91.3	3.8	59.5*
COc1ccc(NC(=O)Nc2ccc3c(c2)CC(=O)N([C@H](C)CO)C[C@@H](C)[C@@H](CN(C)C(=O)Nc2ccc(OC)cc2)O3)cc1	13.8	10.7	1.1	.	.	.	.
C[C@@H]1CN([C@@H](C)CO)C(=O)c2cc(NS(=O)(=O)c3cccs3)ccc2O[C@@H](C)CCCCO[C@@H]1CN(C)C(=O)Nc1cccc2ccccc12	85.1	?	4.9	.	.	.	.
CC(C)C#Cc1ccc([C@@H]2[C@H](C#N)N(C(=O)c3cccc(F)c3)[C@H]2CO)cc1	?	-28.0	-5.4	92.4	106.3*	16.5	78.5*
C[C@H](CO)N1C[C@H](C)[C@@H](CN(C)Cc2ccccc2)Oc2c(NC(=O)NC3CCCCC3)cccc2C1=O	-3.6	-19.6	-16.9	.	.	.	.
CC(C)C#Cc1ccc([C@@H]2[C@@H](C#N)N(C(=O)c3cccc(F)c3)[C@H]2CO)cc1	96.9*	-60.1	12.6	103.2*	81.3	9.9	32.1
C[C@H](CO)N1C[C@H](C)[C@@H](CN(C)C(=O)c2ccccn2)Oc2ncc(C#Cc3ccccn3)cc2C1=O	.	-0.7	-1.9	.	.	.	.
C[C@H]1CCCCO[C@@H](CN(C)S(=O)(=O)c2ccccc2)[C@@H](C)CN([C@@H](C)CO)C(=O)c2cc(NC(=O)Cc3ccccc3)ccc2O1	64.2	-61.5	.	.	.	.	.
C/C=C/c1ccc2c(c1)O[C@@H](CN(C)C(=O)c1ccccc1)[C@@H](C)CN([C@@H](C)CO)S2(=O)=O	.	-2.9	4.8	.	.	.	.
O=C(C[C@@H]1C=C[C@H](NS(=O)(=O)c2ccc(F)cc2)[C@@H](CO)O1)NCc1ccncn1	11.1	15.1	.	.	.	.	.
C[C@@H]1CN([C@H](C)CO)C(=O)c2cc(NC(=O)Nc3ccc(F)cc3)ccc2O[C@@H](C)CCCCO[C@@H]1CN(C)C(=O)NC1CCCCC1	54.8	-72.1	13.5	.	.	.	.
O=C(Nc1cccc(F)c1)N1CC(=O)N2[C@H](CO)[C@H](c3ccc(C#CC4CC4)cc3)[C@H]2C1	.	1.8	-13.9	.	.	.	.
C[C@@H]1CN([C@@H](C)CO)C(=O)Cc2cc(NS(=O)(=O)c3ccccc3)ccc2O[C@@H]1CN(C)S(=O)(=O)c1cccs1	20.5	7.1	-4.0	.	.	.	.
CCCC#Cc1ccc2c(c1)O[C@H](CN(C)Cc1ccccn1)[C@H](C)CN([C@@H](C)CO)S2(=O)=O	58.7	.	-7.3	.	.	.	.
Cc1ccc(S(=O)(=O)N(C)C[C@@H]2Oc3c(NC(=O)c4ccc(-c5nccs5)cc4)cccc3C(=O)N([C@H](C)CO)C[C@H]2C)cc1	69.9	-16.2	6.3	.	.	.	.
O=C(C[C@@H]1C[C@@H]2c3cc(NC(=O)c4ccc5c(c4)OCO5)ccc3O[C@@H]2[C@@H](CO)O1)NCc1cc(F)ccc1F	98.7*	-7.5	.	68.1	14.8	6.3	-1.9
C[C@@H]1CN([C@@H](C)CO)C(=O)c2cc(NS(=O)(=O)c3cccs3)ccc2O[C@@H]1CN(C)CC1CC1	99.1*	8.3	2.2	77.0	31.9	16.7	9.6
C[C@@H]1CCCCO[C@H](CN(C)CC2CCCCC2)[C@H](C)CN([C@H](C)CO)C(=O)c2cc(NS(=O)(=O)c3ccc(Cl)cc3)ccc2O1	63.5	-68.6	-16.5	.	.	.	.
CCCC#Cc1ccc([C@H]2[C@H](CO)N3CCCCN(C(=O)NC4CCCC4)C[C@@H]23)cc1	?	-35.6	9.5	85.9	?	48.2*	105.4*
C[C@H](CO)N1C[C@H](C)[C@H](CN(C)CC2CCCCC2)OCCCC[C@H](C)Oc2ccc(NC(=O)Nc3ccc(C(F)(F)F)cc3)cc2C1=O	95.0*	-78.2	-82.1*	90.7	106.5*	120.3*	104.9*
SMILES	T cruzi growth-1	Pf Dd2 growth	C diff growth	T cruzi growth-2	T cruzi growth-3	NIH3T3 tox	NIH3T3 tox 2
Cc1ccc(-c2ccc([C@@H]3[C@H]4CN(C(=O)Nc5cccc(F)c5)CC(=O)N4[C@H]3CO)cc2)cc1	.	-13.2	23.9	.	.	.	.
C[C@@H]1CN([C@@H](C)CO)C(=O)c2cc(N(C)C)ccc2O[C@@H](C)CCCCO[C@@H]1CN(C)C(=O)NC1CCCCC1	103.4*	5.7	-3.1	11.4	-6.6	5.1	-19.1
COc1ccccc1CNC(=O)C[C@@H]1CC[C@H]2[C@@H](COC[C@@H](O)CN2Cc2cccc(-c3ccncc3)c2)O1	121.9*	.	-2.0	81.8	92.8	48.1*	43.6*
COc1ccc(NC(=O)Nc2ccc3c(c2)C(=O)N([C@@H](C)CO)C[C@@H](C)[C@@H](CN(C)Cc2ccc4c(c2)OCO4)OCCCC[C@H](C)O3)cc1	78.6	-69.7	6.7	.	.	.	.
Cc1ccc(S(=O)(=O)Nc2ccc3c(c2)C(=O)N([C@H](C)CO)C[C@H](C)[C@H](CN(C)Cc2ccc(C(F)(F)F)cc2)O3)cc1	97.1*	-10.2	.	97.6*	61.5	12.4	102.8*
C[C@@H]1CCCCO[C@@H](CN(C)Cc2ccc(C(F)(F)F)cc2)[C@@H](C)CN([C@H](C)CO)C(=O)c2cc(NC(=O)C3CCCCC3)ccc2O1	70.1	38.5	4.3	.	.	.	.
COCC(=O)N1[C@H](CO)[C@@H](c2ccccc2)[C@@H]1CN(C)C(=O)c1ccccc1	90.3	-38.5	-5.6	.	.	.	.
OC[C@@H]1[C@H](c2ccc(-c3ccccc3)cc2)[C@H]2CN(Cc3cncnc3)CCCCN12	100.8*	5.5	-2.9	?	79.9	13.0	52.5*
C[C@@H]1CN([C@H](C)CO)C(=O)c2cc(C#Cc3ccccc3F)cnc2O[C@H]1CN(C)S(=O)(=O)c1ccccc1	125.8*	-37.7	-2.6	108.5*	86.6	?	34.5*
C[C@H](CO)N1C[C@H](C)[C@H](CN(C)Cc2ccc3c(c2)OCO3)Oc2ccc(NC(=O)Nc3ccc(F)cc3)cc2C1=O	.	-2.2	6.1	.	.	.	.
CC(C)C#Cc1ccc2c(c1)O[C@@H](CN(C)C(=O)c1ccccc1)[C@H](C)CN([C@H](C)CO)S2(=O)=O	99.3*	-75.6	-8.0	103.8*	46.3	45.6*	39.0*
Cc1noc(C)c1S(=O)(=O)Nc1ccc2c(c1)CC(=O)N([C@H](C)CO)C[C@H](C)[C@@H](CN(C)Cc1ccc(C(F)(F)F)cc1)O2	89.2	-5.6	1.6	.	.	.	.

High-throughput results as filed in PubChem BioAssay.
